Source: PubChem BioAssay (NCI)
About 79,000 compounds went through this panel and 15% of them were active in at least one assay; those are over-represented in the sample as a whole. A number with no mark means an inactive call. The source made the active and inactive calls. Rule as the data show it: active = growth inhibition above about 70%; inactive = the rest.

Key:
[1] = NCI Yeast Anticancer Drug Screen. Data for the wt1 strain (AID 149);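 also: 0% = growth of vehicle-treated wt1 cultures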; conditions: S. cerevisiae wt1 strain (SPY 50644) growth inhibition, active compounds read high
Summary of the method: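 Growth inhibition read against vehicle controls after compound exposure of the wt1 yeast strain.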

[2] = NCI Yeast Anticancer Drug Screen. Data for the rad50EPP+ strain (AID 151);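 also: 0% = growth of vehicle-treated control cultures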; conditions: S. cerevisiae rad50 mutant strain, active compounds read high
Summary of the method: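 Measured: growth inhibition of rad50EPP+ yeast. Reference: vehicle-treated controls. Screen uses strains with defined genetic alterations in DNA damage repair or cell cycle control.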

[3] = NCI Yeast Anticancer Drug Screen. Data for the rad50 strain (AID 155);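 also: 0% = growth of vehicle-only cultures of the same strain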; conditions: S. cerevisiae rad50 strain growth inhibition, active compounds read high
Summary of the method: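 Readout: growth inhibition relative to vehicle-treated cultures. Compound exposure was carried out in a genetically defined yeast strain deficient in DNA damage repair.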

[4] = NCI Yeast Anticancer Drug Screen. Data for the mec2-1 strain (AID 157); conditions: S. cerevisiae mec2-1 strain, active compounds read high
Summary of the method: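 Compounds were applied to mec2-1 yeast cells. Their growth was then compared with that of vehicle-treated cultures to give growth inhibition.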

[5] = NCI Yeast Anticancer Drug Screen. Data for the rad14 strain (AID 159);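 also: 0% = growth of vehicle-treated control cultures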; conditions: S. cerevisiae rad14 strain growth inhibition, active compounds read high
Summary of the method: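 Growth inhibition vs vehicle controls; genetically altered yeast strain (DNA damage repair defect) treated with test compounds.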

[6] = NCI Yeast Anticancer Drug Screen. Data for the sgs1 mgt1 strain (AID 161);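 also: 0% = growth of cultures given vehicle only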; conditions: S. cerevisiae sgs1 mgt1 strain, active compounds read high
Summary of the method: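 Percent growth inhibition was derived by comparing compound-exposed mutant yeast with vehicle-exposed cultures. The strain carries alterations in DNA damage repair.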

[7] = NCI Yeast Anticancer Drug Screen. Data for the CLN2oe strain (AID 163);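 also: 0% = growth of vehicle-only control cultures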; conditions: S. cerevisiae CLN2oe strain, active compounds read high
Summary of the method: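 Cells of an engineered yeast line with disturbed cell-cycle regulation are treated with compound. Inhibition of growth is then calculated relative to the vehicle-treated reference.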

[8] = NCI Yeast Anticancer Drug Screen. Data for the cln2 rad14 strain (AID 165);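 also: 0% = growth equal to vehicle treated cultures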; conditions: S. cerevisiae cln2 rad14 strain, active compounds read high
Summary of the method: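 Strain: cln2 rad14 yeast, altered in cell cycle control and DNA damage repair. Read-out: growth inhibition vs vehicle.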

[9] = NCI Yeast Anticancer Drug Screen. Data for the bub3 strain (AID 167); conditions: S. cerevisiae bub3 mutant strain, active compounds read high
Summary of the method: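 Readout: yeast growth inhibition, expressed relative to vehicle-only wells. The test organism is a mutant strain from a panel with lesions in DNA repair or checkpoint genes.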

[10] = NCI Yeast Anticancer Drug Screen. Data for the wt2 strain (AID 169);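 also: 0% = growth of vehicle-treated yeast cultures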; conditions: S. cerevisiae wt2 strain growth inhibition, active compounds read high
Summary of the method: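 Growth of compound-treated yeast is measured and expressed as inhibition relative to vehicle-only controls.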

[11] = NCI Yeast Anticancer Drug Screen. Data for the mlh1 strain (AID 171);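 also: 0% = growth of vehicle-treated control cultures of the same strain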; conditions: S. cerevisiae mlh1 strain growth inhibition, active compounds read high
Summary of the method: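 Test agents were incubated with yeast bearing a defined DNA damage repair or cell cycle control alteration; values are growth inhibition normalised to vehicle-treated cultures.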

[12] = NCI Yeast Anticancer Drug Screen. Data for the sgs1 strain (AID 173);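 also: 0% = growth of vehicle-only control cultures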; conditions: S. cerevisiae sgs1 mutant, active compounds read high
Summary of the method: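 Strain with an altered DNA repair or cell cycle pathway exposed to compound. Growth then measured. Value = inhibition versus vehicle control.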

[13] = NCI Yeast Anticancer Drug Screen. Data for the mlh1 rad18 strain (AID 175); conditions: S. cerevisiae mlh1 rad18 strain growth inhibition, active compounds read high
Summary of the method: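 A repair-deficient yeast strain is exposed to test compound, and growth is scored relative to vehicle-treated controls.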

[14] = NCI Yeast Anticancer Drug Screen. Data for the rad18 strain (AID 177); conditions: S. cerevisiae rad18 mutant growth inhibition, active compounds read high
Summary of the method: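 DNA-repair-defective yeast; compound treatment; growth inhibition scored against vehicle.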

[15] = at 5.0 µM (retest, dose inferred, filed as 0.5)
[16] = at 50.0 µM (retest, dose inferred, filed as 5.0)

OB(O)c1ccccc1C#Cc1ccccc1B(O)O gave a growth inhibition ([1]; at 1.2 µM) of -2%, a growth inhibition ([1]; at 3.7 µM) of 0% and a growth inhibition ([1]; at 11.0 µM) of 6%. It also gave a growth inhibition ([1]; at 33.0 µM) of 18%, a growth inhibition ([1]; at 100.0 µM) of 59% and a growth inhibition ([2]; at 1.2 µM) of 0%. The growth inhibition ([2]; at 3.7 µM) was 6%, the growth inhibition ([2]; at 11.0 µM) was 36% and the growth inhibition ([2]; at 33.0 µM) was 69%. The growth inhibition ([2]; at 100.0 µM) was 85% (active), the growth inhibition ([3]; at 1.2 µM) was 7% and the growth inhibition ([3]; at 3.7 µM) was 17%. For the same molecule, the growth inhibition [3, 15] was 12%, the growth inhibition ([3]; at 11.0 µM) was 47% and the growth inhibition ([3]; at 33.0 µM) was 84% (active). For the same molecule, the growth inhibition [3, 16] was 79% (active), the growth inhibition ([3]; at 50.0 µM) was 61.5% and the growth inhibition ([3]; at 100.0 µM) was 96% (active). It also gave a growth inhibition ([4]; at 1.2 µM) of -6%, a growth inhibition ([4]; at 3.7 µM) of 1% and a growth inhibition [4, 15] of 5%. The growth inhibition ([4]; at 11.0 µM) was 13%, the growth inhibition ([4]; at 33.0 µM) was 43% and the growth inhibition [4, 16] was 50%. For the same molecule, the growth inhibition ([4]; at 50.0 µM) was 50%, the growth inhibition ([4]; at 100.0 µM) was 87% (active) and the growth inhibition ([5]; at 1.2 µM) was -1%. The growth inhibition ([5]; at 3.7 µM) was 3%, the growth inhibition ([5]; at 11.0 µM) was 14% and the growth inhibition ([5]; at 33.0 µM) was 41%. For the same molecule, the growth inhibition ([5]; at 100.0 µM) was 97% (active), the growth inhibition [6, 15] was 4% and the growth inhibition [6, 16] was 44%. It also gave a growth inhibition ([6]; at 50.0 µM) of 64.2%, a growth inhibition ([7]; at 1.2 µM) of -2% and a growth inhibition ([7]; at 3.7 µM) of 1%. For the same molecule, the growth inhibition ([7]; at 11.0 µM) was 13%, the growth inhibition ([7]; at 33.0 µM) was 38% and the growth inhibition ([7]; at 100.0 µM) was 86% (active). The growth inhibition [8, 15] was 9%, the growth inhibition [8, 16] was 39% and the growth inhibition ([8]; at 50.0 µM) was 70.3% (active). The growth inhibition ([9]; at 1.2 µM) was -7%, the growth inhibition ([9]; at 3.7 µM) was -8% and the growth inhibition [9, 15] was -1%. The growth inhibition ([9]; at 11.0 µM) was -8%, the growth inhibition ([9]; at 33.0 µM) was 8% and the growth inhibition [9, 16] was 20%. The growth inhibition ([9]; at 50.0 µM) was 58%, the growth inhibition ([9]; at 100.0 µM) was 79% (active) and the growth inhibition ([10]; at 1.2 µM) was -1%. For the same molecule, the growth inhibition ([10]; at 3.7 µM) was -3%, the growth inhibition ([10]; at 11.0 µM) was 3% and the growth inhibition ([10]; at 33.0 µM) was 18%. The growth inhibition ([10]; at 100.0 µM) was 93% (active), the growth inhibition ([11]; at 1.2 µM) was 1% and the growth inhibition ([11]; at 3.7 µM) was 1%. The growth inhibition ([11]; at 11.0 µM) was 12%, the growth inhibition ([11]; at 33.0 µM) was 27% and the growth inhibition ([11]; at 100.0 µM) was 94% (active). It also gave a growth inhibition ([12]; at 1.2 µM) of -1%, a growth inhibition ([12]; at 3.7 µM) of 4% and a growth inhibition ([12]; at 11.0 µM) of 17%. For the same molecule, the growth inhibition ([12]; at 33.0 µM) was 35%, the growth inhibition ([12]; at 100.0 µM) was 91% (active) and the growth inhibition [13, 15] was 20%. The growth inhibition [13, 16] was 79% (active), the growth inhibition ([13]; at 50.0 µM) was 68.2% and the growth inhibition ([14]; at 1.2 µM) was -4%. The growth inhibition ([14]; at 3.7 µM) was 0%, the growth inhibition ([14]; at 11.0 µM) was 8% and the growth inhibition ([14]; at 33.0 µM) was 40%. For the same molecule, the growth inhibition ([14]; at 100.0 µM) was 95% (active).
